Measurements reported in PubChem BioAssay AID1159580 (chemical genetic matrix, 2015).
Screen size: about 5,500 compounds; about 2,000 (36%) were called active. Inconclusive results (about 18%) are left out. Cut-off read from the data, not from the text of the source: active = normalized growth mostly below about 0.91 (no sharp cut-off); inconclusive = no clear call, values can overlap the other calls; inactive = mostly above about 0.92. Some of the results follow.

Assay: chemical genetic growth profiling, strain panel (AID 1159580);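 note: tested at 20 µM; growth read once vehicle control cultures reached saturation at 30 °C; 1 = growth at the plate median or of vehicle wells; lower values mean less growth of the strain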
Conditions: S. cerevisiae deletion strains, growth OD

Measured: normalized growth

COc1c(Cl)ccc(Cl)c1C(=O)O
inactive: locus YAL013W, strain DEP1, hits give low values 1.01 | locus YAL021C, strain ccr4, hits give low values 0.972 | locus YAL026C, strain drs2, hits give low values 0.988 | locus YAL030W, strain snc1, hits give low values 0.984 | locus YBL061C, strain skt5, hits give low values 0.977 | locus YBR009C, strain hhf1, hits give low values 0.988 | locus YBR021W, strain FUR4, hits give low values 1.02 | locus YBR023C, strain chs3, hits give low values 0.995 | locus YBR171W, strain sec66, hits give low values 0.977 | locus YBR229C, strain ROT2, hits give low values 0.999 | locus YBR231C, strain swc5, hits give low values 0.968 | locus YBR279W, strain paf1, hits give low values 0.982 | locus YCL011C, strain gbp2, hits give low values 0.981 | locus YCL016C, strain dcc1, hits give low values 0.986 | locus YCL029C, strain bik1, hits give low values 1.02 | locus YCL061C, strain MRC1, hits give low values 0.985 | locus YCL069W, strain vba3, hits give low values 0.984 | locus YCR088W, strain abp1, hits give low values 0.978 | locus YDL005C, strain med2, hits give low values 0.975 | locus YDL035C, strain GPR1, hits give low values 1.02 | locus YDL040C, strain nat1, hits give low values 0.977 | locus YDL074C, strain BRE1, hits give low values 1.04 | locus YDL101C, strain DUN1, hits give low values 1.01 | locus YDL134C, strain PPH21, hits give low values 1.01 | locus YDL185W, strain tfp1, hits give low values 1.02 | locus YDL192W, strain arf1, hits give low values 1.02 | locus YDR001C, strain nth1, hits give low values 0.985 | locus YDR069C, strain doa4, hits give low values 0.976 | locus YDR101C, strain arx1, hits give low values 1.01 | locus YDR137W, strain rgp1, hits give low values 1.01 | locus YDR150W, strain NUM1, hits give low values 1 | locus YDR159W, strain sac3, hits give low values 0.972 | locus YDR162C, strain NBP2, hits give low values 1.01 | locus YDR195W, strain ref2 0.919 | locus YDR297W, strain sur2, hits give low values 0.993 | locus YDR318W, strain mcm21, hits give low values 1.02 | locus YDR334W, strain swr1, hits give low values 0.979 | locus YDR335W, strain msn5, hits give low values 0.985 | locus YDR388W, hits give low values 1.01 | locus YDR392W, strain spt3, hits give low values 0.999 | locus YDR502C, strain sam2, hits give low values 1.01 | locus YEL003W, strain gim4, hits give low values 0.985 | locus YEL037C, strain rad23, hits give low values 0.985 | locus YEL061C, strain CIN8 (second series), hits give low values 0.973 | locus YEL061C, strain CIN8, hits give low values 0.997 | locus YER015W, strain faa2, hits give low values 0.981 | locus YER016W, strain bim1, hits give low values 0.985 | locus YER110C, hits give low values 1.02 | locus YER111C, strain swi4, hits give low values 0.96 | locus YER155C, strain BEM2 (second series), hits give low values 0.982 | locus YER155C, strain BEM2, hits give low values 1.01 | locus YER167W, strain BCK2, hits give low values 1.02 | locus YFR010W, strain ubp6, hits give low values 0.983 | locus YGL078C, strain dbp3, hits give low values 1.01 | locus YGL086W, strain mad1, hits give low values 1.01 | locus YGL167C, strain pmr1, hits give low values 0.984 | locus YGL173C, strain kem1, hits give low values 0.982 | locus YGL227W, strain vid30, hits give low values 0.97 | locus YGL240W, strain doc1, hits give low values 0.961 | locus YGL248W, strain PDE1, hits give low values 1.01 | locus YGL253W, strain hxk2, hits give low values 0.993 | locus YGR078C, strain PAC10, hits give low values 1.01 | locus YGR135W, strain pre9, hits give low values 1.02 | locus YGR229C, strain SMI1, hits give low values 1.04 | locus YGR252W, strain gcn5, hits give low values 1.02 | locus YHR013C, strain ard1, hits give low values 0.957 | locus YHR027C, strain rpn1, hits give low values 0.995 | locus YHR030C, strain SLT2, hits give low values 1.01 | locus YHR079C, strain IRE1 (second series), hits give low values 1.01 | locus YHR094C, strain hxt1, hits give low values 1.01 | locus YHR129C, strain ARP1, hits give low values 1.01 | locus YHR142W, strain chs7, hits give low values 0.979 | locus YHR200W, strain rpn10, hits give low values 1 | locus YIL066C, strain RNR3, hits give low values 1.04 | locus YIL073C, strain SPO22, hits give low values 1.09 | locus YIL125W, strain kgd1, hits give low values 1.01 | locus YIR030C, strain dcg1, hits give low values 1.01 | locus YJL092W, strain hpr5, hits give low values 0.987 | locus YJL095W, strain BCK1 (second series), hits give low values 0.99 | locus YJL095W, strain BCK1, hits give low values 1.02 | locus YJL115W, strain asf1, hits give low values 0.976 | locus YJL129C, strain trk1, hits give low values 0.976 | locus YJL134W, strain LCB3, hits give low values 1.01 | locus YJL154C, strain vps35, hits give low values 0.992 | locus YJL164C, strain tpk1, hits give low values 0.987 | locus YJL166W, strain qcr8, hits give low values 0.997 | locus YJL168C, strain set2, hits give low values 1.01 | locus YJL187C, strain SWE1 (second series), hits give low values 1.01 | locus YJL187C, strain SWE1, hits give low values 0.99
